Assay outcomes as filed in PubChem BioAssay.
Shown are actives, neighbours in structure and some others; about 8.9% of the full set was active somewhere.
HPGD inh = inhibitors of human 15-hydroxyprostaglandin dehydrogenase (HPGD); P15428; purified HPGD, NADH fluorescence kinetic, PGE2 substrate; Potency, µM, for the others: at the top dose activity change, negative = inhibition, hits mostly inhibitors; actives 4.3% (n = 150,000); AID 894; active = well fitted inhibition curve with a large enough effect, not every such curve was filed as active; inconclusive = small, poorly fitted or top-dose-only effect, or another doubt; inactive = no such curve, though single readings can be large or run the other way; also: potency is read from the fitted curve at half-maximal effect
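NADH formation kinetics: reaction with 30 uM PGE2 and 1 mM NAD+ (final), 20 nM enzyme, Tris-HCl pH 8 with Tween 20, after 15 min compound preincubation at room temperature. Fluorescence change, last versus first of five reads.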
IMPase Li cell = IMPase inhibition in cells with lithium potentiation. actives 0.35% (n = 210,000). Potency, µM (highest dose often 59.4 µM), inactives show top-dose activity, negative = IMPase inhibition, hits mostly inhibitors. CHO-M1 cells, IP1 TR-FRET (IP-One), carbachol + lithium;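 also: IP1 builds up when IMPase is blocked and the TR-FRET signal falls; potency is read from the fitted curve at half-maximal effect; plate controls were basal vehicle for no effect and high inhibitor control for full effect; nearly all actives have a fitted effect of over 50% in size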
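CHO cells stably expressing M1 receptor (2000/well) were cultured 16–30 h, then exposed to compounds with a small lithium addition for 30 min at 37C. IP1 was measured by TR-FRET competition; AC50 from Hill fits.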
12-hLO inh = blocks human 12-lipoxygenase activity; P18054; purified 12-hLO, xylenol orange hydroperoxide absorbance; Potency, µM (top dose mostly 57.1 µM), inactives show at the top dose activity change, negative = inhibition, most hits filed as inhibitors; actives 0.12% (n = 150,000); AID 1452; also: potency is read from the fitted curve at half-maximal effect; nearly all actives have a fitted effect of over 55% in size
Target sequence (P18054 whole entry, looked up): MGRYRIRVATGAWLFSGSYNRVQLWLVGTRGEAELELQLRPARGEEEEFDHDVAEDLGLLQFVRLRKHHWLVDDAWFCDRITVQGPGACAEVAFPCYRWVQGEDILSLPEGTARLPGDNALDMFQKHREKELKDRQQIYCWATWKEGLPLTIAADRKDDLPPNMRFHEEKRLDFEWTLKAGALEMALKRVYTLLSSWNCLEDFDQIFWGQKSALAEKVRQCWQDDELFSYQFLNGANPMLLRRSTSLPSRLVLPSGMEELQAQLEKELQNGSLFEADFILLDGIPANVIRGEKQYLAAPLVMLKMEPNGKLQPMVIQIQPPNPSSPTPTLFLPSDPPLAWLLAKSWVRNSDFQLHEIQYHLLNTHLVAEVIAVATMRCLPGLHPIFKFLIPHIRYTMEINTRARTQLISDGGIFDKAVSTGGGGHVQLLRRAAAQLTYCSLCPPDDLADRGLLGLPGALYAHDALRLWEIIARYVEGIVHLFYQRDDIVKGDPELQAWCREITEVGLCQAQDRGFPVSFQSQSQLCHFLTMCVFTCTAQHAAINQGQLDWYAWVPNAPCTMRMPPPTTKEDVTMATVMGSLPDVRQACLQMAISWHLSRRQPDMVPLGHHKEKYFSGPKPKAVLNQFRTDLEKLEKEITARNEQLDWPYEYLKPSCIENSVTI
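Lipoxygenase turnover measured by absorbance at 573 and 405 nm after Fe-XO development. Human 12hLO 150 nM, arachidonate 40 uM, pH 7.0 Hepes buffer with detergent; 15 min compound preincubation, 30 min reaction.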
IMPase cell inh = IMPase inhibition in cells; inhibition (IP1 accumulation), % at 46.1 µM; CHO-M1 cells, IP1 accumulation, HTRF TR-FRET ratio; P97697; 120,000 tested, under 10 active; active = well fitted curve in the direction sought with a large enough effect in the signal ratio, not every such curve was filed as active; inconclusive = small, poorly fitted or top-dose-only effect, or a change in a side signal; inactive = no such curve, though single readings can be large or run the other way; the % refers to the signal ratio;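 also: cells stimulated with carbachol in lithium chloride buffer; plate controls were DMSO basal wells for no effect and reference inhibitor wells for full effect; higher means more IMPase inhibition seen as more IP1 and lower FRET ratio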
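Seeded CHO-M1 cells were dosed with compound at up to 46 uM, stimulated with carbachol for 30 min, then lysed in IP-One detection reagents. Higher IP1 lowers the TR-FRET signal.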
NPSR antagonist = blocks cAMP signaling of the human neuropeptide S receptor; Q6W5P4; CHO-NPSR cells, cAMP TR-FRET, antagonist mode; Potency, µM (highest dose often 38.3 µM), without a hit: at the top dose activity change, negative = inhibition, usual class: inhibitors; actives 1% (n = 220,000); AID 1461; also: potency is read from the fitted curve at half-maximal effect; nearly all actives have a fitted effect of over 50% in size
ALDH1A1 block = inhibitors of human aldehyde dehydrogenase 1A1 | P00352 | Purified ALDH1A1, NADH fluorescence, propionaldehyde substrate | Potency, µM (top dose mostly 75.3 µM), without a hit: at the top dose activity, negative = inhibition, most hits filed as inhibitors | actives 7.3% (n = 220,000) | AID 1030; active = well fitted inhibition curve with a large enough effect, not every such curve was filed as active; inconclusive = small, poorly fitted or top-dose-only effect, or another doubt; inactive = no such curve, though single readings can be large or run the other way;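 also: potency is read from the fitted curve at half-maximal effect; plate controls were no enzyme wells and a reference inhibitor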
Active calls of the source: *; [ ] = dose if it differs, or a comment. Unless noted, calls follow the shape of the dose curve; as a rule, active = well fitted curve in the direction sought with a large enough effect; inconclusive = small, poorly fitted or top-dose-only effect, or another doubt; inactive = no such curve, though single readings can be large; an effect the other way counts as inactive or inconclusive. Unless noted, % is scaled to controls: 0 for no effect and ±100 for the full control effect.

For OCC1OC(n2nc3ccccc3n2)C(O)C(O)C1O (stereo unspecified) the results were HPGD inh -3%, IMPase Li cell -9%[38.3 µM], 12-hLO inh -1%, IMPase cell inh -3, NPSR antagonist 3%[46.1 µM] and ALDH1A1 block 3%.
CCN(CC)c1ccc(/C=C/c2cc(-c3ccccc3)c3ccccc3n2)cc1 was read as NPSR antagonist 58% and ALDH1A1 block 11µM*.
Screening CCc1cccc(CC)c1NC(=S)NCCc1ccc(O)c(O)c1 returned IMPase Li cell 1%, NPSR antagonist -8% and ALDH1A1 block 22µM*.
Cc1cc2cc(C)c3nnc(SCC(=O)Nc4ccc(S(=O)(=O)N5CCCCC5C)cc4)n3c2cc1C (stereo unspecified) was read as HPGD inh -12%, IMPase Li cell -2%, 12-hLO inh -3%, NPSR antagonist -4% and ALDH1A1 block inconclusive.
For C#CCn1cc(/C=N/Nc2nc3ccccc3[nH]2)c2ccccc21 the results were HPGD inh inconclusive, IMPase Li cell 12%, 12-hLO inh inconclusive, IMPase cell inh 5, NPSR antagonist 13µM* and ALDH1A1 block inconclusive.
`COc1cccc2cc(C(C)=O)c(=O)oc12` gave HPGD inh 1%, IMPase Li cell 22%[38.3 µM], 12-hLO inh -8%, IMPase cell inh -7, NPSR antagonist -4%[46.1 µM] and ALDH1A1 block 11%.
CCCCn1c(CCC)nc([N+](=O)[O-])c1Sc1ccc(Cl)cn1 was read as HPGD inh -15%, IMPase Li cell 27%, 12-hLO inh -7%, IMPase cell inh 20, NPSR antagonist -24%[46.1 µM] and ALDH1A1 block 7.1µM*.
For CC(C)c1ccc(NC(=S)Nc2ccc3[nH]c(=O)[nH]c3c2)cc1 the results were NPSR antagonist -19% and ALDH1A1 block 40µM*.
Screening C/C=C/C=C/C=O returned HPGD inh -8%, IMPase Li cell -11%, 12-hLO inh -5% and ALDH1A1 block 25µM*.
Screening COc1cccc(S(=O)(=O)NCc2ccc(C(=O)Nc3cccc(Cl)c3)cc2)c1 returned HPGD inh -16%, IMPase Li cell 35%[38.3 µM], 12-hLO inh -5%, IMPase cell inh 1, NPSR antagonist -18%[46.1 µM] and ALDH1A1 block inconclusive.
O=c1[nH]c2ccc(NC(=S)Nc3ccccc3Cl)cc2[nH]1 was read as HPGD inh 22µM*, IMPase Li cell 8%[38.3 µM], 12-hLO inh -3%, IMPase cell inh -9, NPSR antagonist -9%[46.1 µM] and ALDH1A1 block 6.3µM*.
Cc1cccc(NCCC(=O)c2ccc([N+](=O)[O-])cc2)c1C was read as IMPase Li cell 6%, NPSR antagonist -4% and ALDH1A1 block 0.18µM*.
For CCCCCc1nnc(NS(C)(=O)=O)s1 the results were HPGD inh -2%, IMPase Li cell 10%, 12-hLO inh 0%, NPSR antagonist -2% and ALDH1A1 block 6%.
For COc1ccc(C(c2nnnn2CCc2ccccc2)N2CCN(C3CCCC3)CC2)cc1 (stereo unspecified) the results were 12-hLO inh 2%, IMPase cell inh 14, NPSR antagonist -2%[46.1 µM] and ALDH1A1 block -6%.
`Cc1nnc(SCC(=O)Nc2ccc(N(C)C)cc2)n(N)c1=O` gave IMPase Li cell 16%, NPSR antagonist -4% and ALDH1A1 block 7%.
For COc1ccc(C(=O)C[n+]2cn(C(F)F)c3ccccc32)c(F)c1 the results were IMPase Li cell -7%, NPSR antagonist -27% and ALDH1A1 block 10µM*.
Screening COCCNC(=O)c1ccc2ccccc2n1 returned HPGD inh 22µM*, IMPase Li cell 3%[38.3 µM], 12-hLO inh -1%, IMPase cell inh 1, NPSR antagonist 7%[46.1 µM] and ALDH1A1 block inconclusive.
Screening COc1ccc(NC(=O)CCCN2C(=O)/C(=C\c3ccco3)SC2=S)cc1 returned HPGD inh -19%, IMPase Li cell 32%, 12-hLO inh -5%, IMPase cell inh 33, NPSR antagonist -14%[46.1 µM] and ALDH1A1 block 25µM*.
`Cc1ccc(F)cc1NC(=O)CN1CCN(c2ccccn2)CC1` gave IMPase Li cell -5%, NPSR antagonist -3% and ALDH1A1 block -2%.
`CCOC(=O)c1c(NC(=O)CNCCO)sc(C)c1C` gave 12-hLO inh -3%, IMPase cell inh 5, NPSR antagonist -8%[46.1 µM] and ALDH1A1 block inconclusive.
CCCc1c(C(=O)Nc2cc(C)on2)cnn1-c1ccccc1 was read as NPSR antagonist 6% and ALDH1A1 block 18µM*.
CCCc1cc(=O)n2[nH]c(NCc3c(Cl)cccc3Cl)nc2n1 was read as HPGD inh -18%, IMPase Li cell 14%[38.3 µM], 12-hLO inh 3%, IMPase cell inh -7, NPSR antagonist -9%[46.1 µM] and ALDH1A1 block -1%.
Screening CCOc1ccc(CN2CCNC(=O)C2CC(=O)NCCc2ccccn2)cc1 (stereo unspecified) returned IMPase Li cell 0%, NPSR antagonist -15% and ALDH1A1 block -11%.
For O=C1C2C(C(=O)N1/N=C/c1ccc(N3CCCCC3)o1)C1C=CC2C12CC2 (stereo unspecified) the results were HPGD inh -17%, IMPase Li cell 12%, 12-hLO inh -6%, IMPase cell inh -1, NPSR antagonist -21% and ALDH1A1 block 8.9µM*.
COc1ccc(OCC(=O)Nc2cccc(-c3nc4ccccc4o3)c2)cc1 was read as HPGD inh inconclusive, IMPase Li cell -3%[38.3 µM], 12-hLO inh 0%, IMPase cell inh -1, NPSR antagonist 10%[46.1 µM] and ALDH1A1 block inconclusive.
Screening COc1cc(OC)cc(C(=O)NC(=S)NNC(=O)c2cnccn2)c1 returned HPGD inh -26%, IMPase Li cell 13%, 12-hLO inh 1%, IMPase cell inh 12, NPSR antagonist 3%[46.1 µM] and ALDH1A1 block 40µM*.
Screening CCS(=O)(=O)N1CCN(c2ccc(C(=O)NC3C4CC5CC(C4)CC3C5)cc2[N+](=O)[O-])CC1 (stereo unspecified) returned HPGD inh -1%, IMPase Li cell 0%, 12-hLO inh -2%, IMPase cell inh -1, NPSR antagonist -28% and ALDH1A1 block 7.1µM*.
CCOC(=O)CN1C(=O)N[C@@H](c2ccc(Br)cc2)C(C(=O)OC)=C1C was read as HPGD inh 1%, IMPase Li cell -7%, 12-hLO inh 1%[11.4 µM], NPSR antagonist -9% and ALDH1A1 block -3%[13.5 µM].
O=C1Cc2ccccc2C(c2ccc(Cl)cc2Cl)N1 (stereo unspecified) was read as NPSR antagonist -1%.
For O=C(COc1ccccc1Cl)N1CCN(c2ccc([N+](=O)[O-])c(N3CCCCC3)c2)CC1 the results were HPGD inh -23%, IMPase Li cell 17%[38.3 µM], 12-hLO inh -7%, IMPase cell inh 2, NPSR antagonist -18%[46.1 µM] and ALDH1A1 block 1.6µM*.
